Experimental data: PubChem BioAssay
Calls of active or inactive are those of the source.

What was measured:
[1] = binders of probe aFSTL3 on microarray, primary screen, stem cell growth factor project, biochemical, small-molecule microarray, fluorescence 635/667 (AID 1064); settings: higher = more signal;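 note: measures binding of the biotinylated anti-FSTL3 antibody to printed compounds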
[2] = binders from COS7 lysate, DM2A8 probe, primary screen, torsin A project, cell lysate, small-molecule microarray, fluorescence 635/667 (AID 1065); settings: higher = more signal, COS7 lysate expressing mutant human TOR1A
[3] = binders of probe aFGF2 on microarray, primary screen, stem cell growth factor project, biochemical, small-molecule microarray, fluorescence 635/667 (AID 1067); settings: higher = more signal;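 note: measures binding of biotinylated aFGF2 protein to printed compounds on slides; z-score merges feature fluorescence and signal-to-noise across triplicate slides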
[4] = binders of probe aFGF10 on microarray, primary screen, stem cell growth factor project, biochemical, small-molecule microarray, fluorescence 635/667 (AID 1071); settings: higher = more signal;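 note: score merges 667 nm spot intensity and signal to noise from triplicate slides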
[5] = molecular target: Neurogenic locus notch homolog protein 2 (Homo sapiens) (UniProt Q04721); assay: Notch2 binders on small-molecule microarrays, primary screen, biochemical, small-molecule microarray, 635 nm fluorescence, stem cell growth factors (AID 1073); settings: Notch2 binding, higher = more signal
[6] = molecular target: Pro-neuregulin-1, membrane-bound isoform (Homo sapiens) (UniProt Q02297); assay: NRG1 binders on small-molecule microarrays, primary screen, psychiatric disease protein project, biochemical, small-molecule microarray, fluorescence 635/667 (AID 1075); settings: NRG1 binding, 635 nm fluorescence, higher = more signal;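 note: score combines 667 nm spot fluorescence with signal to noise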
[7] = tested on: Neuregulin-1 EGF-like domain; assay: binders of neuregulin-1 EGF-like domain, primary screen, biochemical, small-molecule microarray, 635 nm fluorescence (AID 1081); settings: small-molecule microarray binding, higher = more signal;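 note: binding of the protein to compounds printed on small-molecule microarray slides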
[8] = FRG1 promoter luciferase signal modulators, primary screen, FRG1 inhibition for FSHD, cell-based, C2C12 myotubes, firefly/Renilla luciferase, luminescence (AID 1084); settings: higher = more signal, called active from +8 up or from −8 down
[9] = binders of probe aFST on microarray, primary screen, stem cell growth factor project, biochemical, small-molecule microarray, fluorescence 635/667 (AID 1086); settings: higher = more signal;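 note: score merges 667 nm fluorescence with signal-to-noise of each printed compound spot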
[10] = binders of probe aHhip on microarray, primary screen, stem cell growth factor project, biochemical, small-molecule microarray, fluorescence 635/667 (AID 1087); settings: higher = more signal;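 note: score merges spot fluorescence at 667nm with spot signal to noise ratio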
[11] = tested on: PRMT1 (protein arginine N-methyltransferase 1); assay: PRMT1 binders on small-molecule microarrays, primary screen, biochemical, small-molecule microarray, 635 nm fluorescence (AID 1088); settings: small-molecule microarray binding, higher = more signal;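 note: binding of Prmt1 protein to compounds spotted on small-molecule microarray slides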
[12] = yeast growth modulation, basal conditions, primary screen, YJM789 clinical isolate, OD600, 24 h (AID 1089);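 note: growth of clinical yeast isolate S. cerevisiae YJM 789 seeded 1000 cells per well; test concentration not given here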; settings: S. cerevisiae YJM789 growth, higher = more signal, called active from +8 up or from −8 down
[13] = fission yeast growth modulation, primary screen, strain 972, OD600, 24 h, no modulator (AID 1090);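 note: basal condition with compound alone and no growth modifier present; test concentration not given here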; settings: S. pombe 972 growth, higher = more signal, called active from +8 up or from −8 down
[14] = S. cerevisiae growth modulation with rapamycin, primary screen, strain BY4716, OD600, 96 h (AID 1091); settings: higher = more signal, called active from +8 up or from −8 down; note: test concentration not given here
[15] = molecular target: Torsin-1A-interacting protein 2 (Homo sapiens) (UniProt Q8NFQ8); assay: LULL1 binders on small-molecule microarray, primary screen, cell lysate, human LULL1 lysate, 635/667 nm fluorescence (AID 1092); settings: hLULL1 lysate binding, 635 nm fluorescence, higher = more signal;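 note: probe is lysate of COS7 cells overexpressing human LULL1; score merges per-feature 667 nm fluorescence with signal-to-noise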
[16] = E. coli growth modulation, two-sided OD650, primary screen, E. coli filamentation project, strain DRC41, 24 h (AID 1093); settings: OD650, 24 h, higher = more signal, called active from +8 up or from −8 down;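 note: MC1000 strain lacking acrAB efflux and sulA so SOS filamentation is blocked; test concentration not given here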
[17] = small-molecule microarray binders of probe aLefty2, primary screen, biochemical, biotinylated probe, 635/667 nm fluorescence (AID 1094); settings: higher = more signal;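 note: score merges spot fluorescence near 667 nm with spot signal-to-noise ratio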
[18] = tested on: Noggin (protein binding on small-molecule microarray); assay: Noggin binders on small-molecule microarray, primary screen, biochemical, 635/667 nm fluorescence (AID 1095); settings: 635 nm fluorescence, higher = more signal;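 note: score merges 667 nm feature fluorescence with signal to noise over triplicate slides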
[19] = molecular target: Neurogenic locus notch homolog protein 3 (Homo sapiens) (UniProt Q9UM47); assay: NOTCH3 binders on small-molecule microarray, primary screen, biochemical, 635/667 nm fluorescence (AID 1096); settings: NOTCH3 binding, 635 nm fluorescence, higher = more signal
[20] = small-molecule microarray binders of probe aEGFR, primary screen, biochemical, biotinylated probe, 635/667 nm fluorescence (AID 1097); settings: higher = more signal;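 note: probe is a biotinylated anti-EGFR antibody binding compounds printed on slides; score combines fluorescence near 667 nm and signal to noise of each spot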

Chain of Torsin-1A-interacting protein 2 (Homo sapiens) (Q8NFQ8 whole entry, looked up): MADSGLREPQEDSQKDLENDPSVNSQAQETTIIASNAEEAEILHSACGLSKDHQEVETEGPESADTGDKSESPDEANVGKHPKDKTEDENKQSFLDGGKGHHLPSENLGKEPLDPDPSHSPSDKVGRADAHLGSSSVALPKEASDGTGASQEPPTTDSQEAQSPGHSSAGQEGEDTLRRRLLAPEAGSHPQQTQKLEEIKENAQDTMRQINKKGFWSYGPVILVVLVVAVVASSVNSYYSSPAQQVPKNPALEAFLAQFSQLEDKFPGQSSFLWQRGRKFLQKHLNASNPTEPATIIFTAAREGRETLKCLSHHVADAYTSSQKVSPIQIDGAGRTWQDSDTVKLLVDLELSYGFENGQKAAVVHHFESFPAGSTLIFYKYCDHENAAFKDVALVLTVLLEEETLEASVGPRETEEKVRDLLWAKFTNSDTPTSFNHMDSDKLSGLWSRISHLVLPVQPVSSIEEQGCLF
Chain of Neurogenic locus notch homolog protein 3 (Homo sapiens) (Q9UM47 whole entry, looked up): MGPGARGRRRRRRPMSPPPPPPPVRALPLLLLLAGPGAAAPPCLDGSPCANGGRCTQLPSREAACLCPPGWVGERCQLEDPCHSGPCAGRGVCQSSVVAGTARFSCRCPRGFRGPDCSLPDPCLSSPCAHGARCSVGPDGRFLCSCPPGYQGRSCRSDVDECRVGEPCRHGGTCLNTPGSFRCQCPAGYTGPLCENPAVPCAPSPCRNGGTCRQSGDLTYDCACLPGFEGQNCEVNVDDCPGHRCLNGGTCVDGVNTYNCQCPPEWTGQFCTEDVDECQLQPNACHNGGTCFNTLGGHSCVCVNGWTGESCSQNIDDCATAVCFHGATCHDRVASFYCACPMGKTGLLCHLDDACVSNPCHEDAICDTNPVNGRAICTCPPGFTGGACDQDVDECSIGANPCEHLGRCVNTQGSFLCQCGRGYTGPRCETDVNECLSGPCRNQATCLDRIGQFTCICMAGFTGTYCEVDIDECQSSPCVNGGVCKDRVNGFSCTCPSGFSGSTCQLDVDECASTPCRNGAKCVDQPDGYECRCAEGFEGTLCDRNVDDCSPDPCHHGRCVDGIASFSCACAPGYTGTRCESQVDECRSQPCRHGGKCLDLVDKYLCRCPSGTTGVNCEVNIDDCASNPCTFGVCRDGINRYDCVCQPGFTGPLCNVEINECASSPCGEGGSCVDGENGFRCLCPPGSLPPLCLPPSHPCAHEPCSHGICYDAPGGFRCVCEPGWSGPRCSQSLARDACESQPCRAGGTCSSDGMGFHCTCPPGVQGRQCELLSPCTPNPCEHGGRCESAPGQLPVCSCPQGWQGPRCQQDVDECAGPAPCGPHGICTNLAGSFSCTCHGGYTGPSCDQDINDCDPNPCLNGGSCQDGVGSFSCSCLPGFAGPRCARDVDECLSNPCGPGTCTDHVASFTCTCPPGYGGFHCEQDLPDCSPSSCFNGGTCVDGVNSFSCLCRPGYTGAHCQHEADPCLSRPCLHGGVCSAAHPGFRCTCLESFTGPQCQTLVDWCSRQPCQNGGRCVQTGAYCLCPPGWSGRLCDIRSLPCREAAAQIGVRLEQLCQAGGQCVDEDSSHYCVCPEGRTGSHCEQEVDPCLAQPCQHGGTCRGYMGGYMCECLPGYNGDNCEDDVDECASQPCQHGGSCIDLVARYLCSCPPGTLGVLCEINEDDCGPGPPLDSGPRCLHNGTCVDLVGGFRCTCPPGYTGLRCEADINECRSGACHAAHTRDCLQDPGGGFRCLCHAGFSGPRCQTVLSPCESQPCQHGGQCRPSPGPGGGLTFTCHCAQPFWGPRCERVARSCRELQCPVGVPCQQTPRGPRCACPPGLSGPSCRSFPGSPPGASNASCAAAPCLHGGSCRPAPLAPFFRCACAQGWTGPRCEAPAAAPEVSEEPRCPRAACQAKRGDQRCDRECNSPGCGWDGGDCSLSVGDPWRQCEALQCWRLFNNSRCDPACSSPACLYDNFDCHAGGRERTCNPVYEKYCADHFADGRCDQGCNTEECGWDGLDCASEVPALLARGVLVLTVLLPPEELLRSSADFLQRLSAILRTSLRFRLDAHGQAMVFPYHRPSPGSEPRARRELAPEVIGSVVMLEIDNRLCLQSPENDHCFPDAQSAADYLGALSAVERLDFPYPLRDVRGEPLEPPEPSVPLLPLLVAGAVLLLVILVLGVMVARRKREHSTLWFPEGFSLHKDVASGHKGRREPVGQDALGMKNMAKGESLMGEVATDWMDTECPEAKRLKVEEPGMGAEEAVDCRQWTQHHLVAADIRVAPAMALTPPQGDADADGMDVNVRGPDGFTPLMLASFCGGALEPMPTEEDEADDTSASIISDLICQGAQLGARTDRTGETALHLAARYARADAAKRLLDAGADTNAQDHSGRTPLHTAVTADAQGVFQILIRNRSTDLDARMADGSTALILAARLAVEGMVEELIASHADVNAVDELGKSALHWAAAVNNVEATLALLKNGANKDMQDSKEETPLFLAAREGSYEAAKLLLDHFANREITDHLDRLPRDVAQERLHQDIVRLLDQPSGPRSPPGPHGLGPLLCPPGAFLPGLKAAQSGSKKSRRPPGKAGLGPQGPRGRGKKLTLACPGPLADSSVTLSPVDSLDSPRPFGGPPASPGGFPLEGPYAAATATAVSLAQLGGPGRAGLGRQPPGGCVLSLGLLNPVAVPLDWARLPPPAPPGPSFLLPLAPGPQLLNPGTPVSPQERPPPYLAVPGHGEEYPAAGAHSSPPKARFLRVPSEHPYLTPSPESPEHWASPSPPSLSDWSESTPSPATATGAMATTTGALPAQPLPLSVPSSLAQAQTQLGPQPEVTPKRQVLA
Chain of Pro-neuregulin-1, membrane-bound isoform (Homo sapiens) (Q02297 whole entry, looked up, the tested form may be a part, canonical isoform): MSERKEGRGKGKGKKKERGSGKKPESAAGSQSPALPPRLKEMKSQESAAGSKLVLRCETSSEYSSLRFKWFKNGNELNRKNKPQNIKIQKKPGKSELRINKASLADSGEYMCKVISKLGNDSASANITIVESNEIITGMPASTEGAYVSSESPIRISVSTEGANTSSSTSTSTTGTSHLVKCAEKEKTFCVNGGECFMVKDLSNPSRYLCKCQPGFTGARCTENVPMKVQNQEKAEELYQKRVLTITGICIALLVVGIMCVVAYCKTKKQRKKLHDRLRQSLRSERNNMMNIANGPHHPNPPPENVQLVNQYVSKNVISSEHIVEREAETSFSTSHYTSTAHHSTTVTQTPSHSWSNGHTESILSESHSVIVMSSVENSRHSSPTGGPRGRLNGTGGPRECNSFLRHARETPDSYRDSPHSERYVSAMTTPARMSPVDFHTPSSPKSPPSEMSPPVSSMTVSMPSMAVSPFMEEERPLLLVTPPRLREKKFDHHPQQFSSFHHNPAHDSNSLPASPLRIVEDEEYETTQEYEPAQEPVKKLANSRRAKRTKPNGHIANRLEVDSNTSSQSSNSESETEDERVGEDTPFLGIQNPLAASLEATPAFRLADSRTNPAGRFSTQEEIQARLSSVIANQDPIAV

Compound	composite z-score [1]	composite z-score [2]	composite z-score [3]	composite z-score [4]	composite z-score [5]	composite z-score [6]	composite z-score [7]	z-score [8]	composite z-score [9]	composite z-score [10]	composite z-score [11]	z-score [12]	z-score [13]	z-score [14]	composite z-score [15]	z-score [16]	composite z-score [17]	composite z-score [18]	composite z-score [19]	composite z-score [20]
COc1cccc(C)c1NC(=O)O[C@H]1[C@H](OC(=O)Nc2ccccc2)[C@@H](OC(=O)Nc2ccccc2)[C@@H](OC)O[C@@H]1CO	-0.0439	0.639	0.0811	1.06	1.48	1.81	1.46	0.91 (inactive)	0.837	0.149	1.56	1.52 (inactive)	0.176 (inactive)	4.1 (inactive)	3.36	-0.93 (inactive)	0.0321	0.902	1.12	0.0182
CO[C@H]1O[C@H](CO)[C@@H](OC(=O)Nc2cccc(F)c2)[C@H](OC(=O)c2cc3ccccc3[nH]2)[C@H]1OC(=O)c1cc2ccccc2[nH]1	-0.277	-0.108	-0.0355	0.463	-0.0665	1.33	0.24	-1.46 (inactive)	-0.238	-0.0726	0.669	-2 (inactive)	0.201 (inactive)	0.296 (inactive)	0.338	-0.178 (inactive)	-0.15	0.696	0.0453	-0.1
O=C1OCCC/C=C\[C@H]2OC34C=CCN(Cc5ccccc5)C(=O)[C@H]3N(CCO)C(=O)[C@@H]4C12 (stereo not given in full)	0.166	1.08	-0.226	0.866	0.479	1.79	1.53	0.0936 (inactive)	-0.342	-0.0994	0.216	-0.27 (inactive)	-1.72 (inactive)	-0.462 (inactive)	2.22	2.29 (inactive)	0.235	-0.353	0.0094	0.0618
O=C1NC(=O)C2C1C=CC(C(O)C(c1ccccc1)c1ccccc1)N2Nc1ccccn1 (stereo not given)	0.473	0.521	0.162	0.951	1.05	0.604	1.25	0.723 (inactive)	0.59	-0.0959	0.72	0.583 (inactive)	1.44 (inactive)	-0.968 (inactive)	1.27	-0.519 (inactive)	0.673	-0.0976	0.0943	0.389
COCCOC(=O)N1C(=O)[C@@]2(c3cc(C#CCCO)ccc31)[C@H](c1ccc(O)cc1)N1[C@H](c3ccccc3)[C@H](c3ccccc3)OC(=O)[C@H]1[C@@H]2C(=O)NC[C@H](O)c1ccccc1	-0.0825	0.332	-0.0271	0.589	0.163	1.25	1.29	-1.69 (inactive)	0.0962	-0.0645	1.53	1.08 (inactive)	0.933 (inactive)	3.26 (inactive)	2.15	1.76 (inactive)	-0.195	0.697	1.03	-0.103
CCCN1C(=O)[C@@]2(c3ccc([N+](=O)[O-])cc3)CC(=O)N(C3CCCCC3)[C@@H]2c2ccc(CO)cc21	-0.439	-0.768	-0.0131	-0.201	-0.553	-0.154	1.23	0.693 (inactive)	-0.479	0.137	0.254	-0.383 (inactive)	1.29 (inactive)	-0.117 (inactive)	-0.298	-0.0384 (inactive)	0.198	0.73	-0.327	0.0785
COc1cccc(C)c1NC(=O)O[C@H]1[C@H](OC(=O)Nc2ccc3c(c2)OCO3)[C@H](OC(=O)Nc2ccc3c(c2)OCO3)[C@@H](OC)O[C@@H]1CO	0.394	0.439	0.06	0.867	1.25	1.13	1.35	3.61 (inactive)	1.05	0.12	1.55	1.5 (inactive)	0.718 (inactive)	4.29 (inactive)	3.19	0.358 (inactive)	0.107	0.701	1.04	-0.0192
[N-]=[N+]=NCc1ccccc1C[C@]1(C(=O)N2CCCCC2)COC(c2ccc(OCCCO)cc2)=N1	0.438	0.184	-0.0151	1.01	0.207	1.13	0.996	-4.13 (inactive)	1.68	2.35	1.57	0.504 (inactive)	-1.92 (inactive)	34.8 (active)	1.55	3.43 (inactive)	0.346	0.683	0.202	0.306
C=C(CCCC)/C(=C/C[C@@H](OC(C)=O)c1cccc(OCCO)c1)c1cc(C(=O)OC)ccc1OC	0.289	-0.0739	-0.14	0.222	0.0199	0.361	0.31	0.942 (inactive)	-0.0258	-0.0618	1.57	-0.397 (inactive)	0.86 (inactive)	-0.709 (inactive)	0.709	0.236 (inactive)	-0.0524	0.656	0.0716	-0.0698
Cc1ccc(N2C(=O)c3ccccc3[C@@H](C(=O)NCCN3CCOCC3)[C@@H]2c2ccc(CO)cc2)nc1	1.02	-1.48	-0.116	-0.319	-1.34	0.209	-0.297	0.169 (inactive)	-0.58	-0.249	0.722	0.333 (inactive)	-0.33 (inactive)	-1.59 (inactive)	0.58	0.346 (inactive)	-0.0798	0.0453	0.248	-0.197
